Compounds with a hit are over-represented: about 2.6% of the library has one in this group of screens.
Cruzain Triton: blocks cruzain activity in presence of Triton detergent; Potency, µM, for the others: max response, negative = inhibition, usual class: inhibitors; purified cruzain, Z-FR-AMC fluorescence, 0.01% Triton; AID 1478; 200,000 tested, 0.43% active;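 further: plate controls were neutral wells for no effect and buffer without enzyme for full effect; nearly all actives have a fitted effect of over 40% in size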
Target sequence (P25779 123-467 limits assumed): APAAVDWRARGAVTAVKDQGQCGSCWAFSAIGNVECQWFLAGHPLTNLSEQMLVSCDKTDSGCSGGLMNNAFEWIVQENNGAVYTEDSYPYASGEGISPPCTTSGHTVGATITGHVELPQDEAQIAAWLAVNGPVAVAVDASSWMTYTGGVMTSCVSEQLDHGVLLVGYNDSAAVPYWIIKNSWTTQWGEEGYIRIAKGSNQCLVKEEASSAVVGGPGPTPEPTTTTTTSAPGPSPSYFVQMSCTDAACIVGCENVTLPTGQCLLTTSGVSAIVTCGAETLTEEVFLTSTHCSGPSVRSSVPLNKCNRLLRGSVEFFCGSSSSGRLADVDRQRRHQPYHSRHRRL
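Steps: dispense cruzain (1.5 nM final) in acetate buffer pH 5.5 with DTT and 0.01% Triton X-100; pin-transfer compounds; incubate 15 min RT; add Z-FR-AMC (2 uM final); read fluorescence every 30 s, using the 60 s intensity change.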
Cruzain noTriton: blocks cruzain activity in detergent-free assay. P25779. purified cruzain, Z-FR-AMC fluorescence, no detergent. Potency, µM, for the others: max response, negative = inhibition, usual class: inhibitors. 200,000 tested, 2.3% active;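 further: plate controls were enzyme without inhibitor for no effect and buffer without enzyme for full effect; nearly all actives have a fitted effect of over 40% in size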
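Purified cruzain at 1.5 nM, pre-incubated 15 min with compound at room temperature in 100 mM sodium acetate pH 5.5, 5 mM DTT, 0.00005% Triton X-100. Reaction started with 2 uM Z-FR-AMC; AMC fluorescence increase over 60 s gives rate.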
* = called active by the depositor; ? = inconclusive; ! = a repeat was not active. The call rests on the fitted dose curve; in most records, active means well fitted curve in the direction sought with a large enough effect; inconclusive means small, poorly fitted or top-dose-only effect, or another doubt; inactive means no such curve, though single readings can be large; an effect the other way counts as inactive or inconclusive. Potency means the concentration at half of the fitted maximal effect.

SMILES	Cruzain Triton	Cruzain noTriton
Oc1ccc(C2=NNC(=NCc3ccc4c(c3)OCO4)SC2)c(O)c1	-13.4%	?
c1ccc(-c2nccc(-c3ccc(-n4cnc5ccccc54)cc3)n2)cc1	-1.7%	15.8µM*
CCOC(=O)c1sc(NC(=O)CSc2nc3c(c(-c4ccc(OC)cc4)c2C#N)CCCC3)c(C#N)c1C	9.7%	3.16µM*
COc1cccc(OC)c1C(=O)NC(=S)Nc1ccc2c(c1)Cc1ccccc1-2	-23.6%	15.8µM*
CCC1(CC)Cc2ccccc2-c2nc(-c3ccccc3)oc(=O)c21	-0.9%	?
CC(CNC(=O)c1ccc(CSc2nc3ccncc3n2Cc2cccc(F)c2)cc1)c1ccccc1 (stereo not drawn)	-5.6%	3.6%
CC(C)c1ccc(Nc2cc(C(=O)NCc3cccs3)c3ccccc3n2)cc1	-2.9%	10µM*
O=C(Nc1cccc(Cl)c1N1CCCCC1)c1ccc2c(c1)OCCO2	-5.2%	-11.9%
NC(N)=Nc1nc(CSCC/C(N)=N/S(N)(=O)=O)cs1	-14.1%	10µM*!
Cc1cc(C)c(S(=O)(=O)NCc2csc(-c3ccccc3)n2)c(C)c1	-10.4%	5.4%
COc1ccccc1-c1nnc(NC(=O)C(C)SC2=NCCS2)s1 (stereo not drawn)	-5.3%	15.8µM*
N#C/C(=C\c1cc([N+](=O)[O-])c(N2CCCCC2)cc1N1CCCCC1)c1nn(-c2ccccc2)c(N)c1C#N	5.1%	7.94µM*
CCc1ccc(OCC(=O)N(Cc2ccco2)Cc2ccccc2Cl)cc1	-12.0%	-23.8%
Cc1c(Cl)cccc1NC(=O)Cn1nnc2sc3c(c2c1=O)CCCC3	-1.8%	?
Cc1ccc(CCNC(=O)c2cc3sccc3n2Cc2ccc(F)cc2)cc1	-7.0%	-4.3%
COc1cccc(NC(=O)CSc2nc3ccc(NC(=O)c4cccs4)cc3s2)c1	-3.6%	?
C/C(=N\Nc1nc2ccccc2s1)c1cccs1	-11.0%	-23.5%
CC1=C(c2ccc(C)c(C)c2)S(=O)(=O)N=C1N1CCC(C(=O)NC(C)Cc2ccco2)CC1 (stereo not drawn)	-2.3%	?
COc1ccc(CN(C(=O)CSc2nnc(-c3ccccc3C)o2)c2ccc(F)cc2)cc1	-4.7%	-9.1%
O=C(NCCc1csc(-c2ccc(F)cc2)n1)C(=O)Nc1ccc(Cl)cc1	-0.3%	-2.4%
CCOc1ccc(OC(=O)c2cn(-c3ccc(C)cc3)c(=O)c3ccccc23)cc1	-1.2%	-21.4%
O=C(NCc1ccccc1Cl)C1CCN(S(=O)(=O)Cc2ccccc2)CC1	-6.6%	?
Cc1cc(NC(=O)c2ccc(COc3ccc(Cl)c(C)c3)o2)no1	-1.8%	25.1µM*
Cc1ccc(Cl)cc1Nc1sc(C(=O)c2ccccc2)c(N)c1S(=O)(=O)c1ccccc1	-2.4%	?
NC(=S)N/N=C/c1ccccc1	-18.0%	2.8%
SMILES	Cruzain Triton	Cruzain noTriton
COc1ccc(NC(=O)C2(c3ccc(NC(=O)c4ccc(C)cc4)cc3)CCCC2)cc1	1.5%	6.31µM*
Cc1ccc2nc(N3CCN(c4cccc(C(F)(F)F)c4)CC3)c3nnnn3c2c1	-0.8%	10.4%
CNC(=O)c1[nH]cnc1C(=O)Nc1ccc(C)cc1	-1.5%	-12.2%
COc1ccc(C(C(=O)NC2CCCC2)N(C(=O)c2snc(-c3ccc(F)cc3)c2N)c2ccccc2)cc1 (stereo not drawn)	7.1%	7.94µM*
Cc1nc(NC(=O)c2ccccc2)sc1-c1csc(NCc2ccccc2)n1	3.7%	?
Cc1cc(C)c(NC(=O)C(C)n2nnc3sc(-c4ccccc4)cc3c2=O)c(C)c1 (stereo not drawn)	3.7%	?
COc1cc(/C=N/NC(N)=S)ccc1OCc1ccc(C)cc1	2.24µM*	1µM*
CCOc1ccc(-c2cc(C(=O)NCc3ccccc3Cl)c3ccccc3n2)cc1	-0.3%	-1.7%
O=C1C=C(Nc2ccc(Cl)cc2)C(=O)N1c1ccc(Cl)cc1	1.1%	6.31µM*
COc1cc(Nc2ncc3c(n2)CCN(Cc2cc(Br)cs2)C3)cc(OC)c1	-7.5%	25.1µM*
COc1ccc(OCC(O)Cn2c(NCCO)nc3c2c(=O)n(C)c(=O)n3C)cc1 (stereo not drawn)	-3.3%	-3.9%
Cc1ccccc1CNC(=O)c1ccc(CS(=O)Cc2ccc(Cl)cc2)o1 (stereo not drawn)	-4.8%	3.1%
COc1ccc(S(=O)(=O)Nc2ccc(F)cc2)cc1N(C)S(=O)(=O)c1ccc(Cl)cc1	-3.4%	20µM*
CC1(C)Cn2c(nnc2-c2ccccc2)S1	8.1%	6.8%
Cc1[nH]c(=O)[nH]c(=O)c1CSc1nnc([C@@H](NC(=O)OC(C)(C)C)C(C)C)o1	9.5%	0.0%
Cc1ccc(-c2cc3c(n2-c2ccc(F)cc2)CC(C)(C)CC3=O)cc1	0.8%	11.8%
CCCOc1ccc(C(=O)NC(=S)Nc2nc3ccc(C)cc3s2)cc1	6.8%	25.1µM*
COc1ccc2c(C)c(CC(=O)NCc3ccccc3Cl)c(=O)oc2c1OC	-2.9%	-15.1%
Cc1cccc(C(=O)Nc2ccc(-c3nc4cc(C(C)C)ccc4o3)cc2)c1	-1.9%	-12.6%
Cc1cccc(C)c1NC(=O)Cn1nnc(-c2ccc(N3CCOCC3)cc2)n1	-4.3%	20µM*
Cc1c(-c2ccccc2)n(-c2ccccc2O)c2nc3c(c(=O)n(C)c(=O)n3C)n12	1.2%	-11.6%
CNc1nc(OCC(F)(F)F)nc(N2CCOCC2)n1	2.7%	-2.9%
CC(=O)Nc1cccc(NC(=O)CSc2ccc(C(F)(F)F)cc2[N+](=O)[O-])c1	-0.9%	0.7%
Cc1nc2ccc(NC(=O)N3CCCCC3)cc2nc1C	-4.3%	-13.5%
Cc1cccc(OCC(=O)OCc2cc(=O)n3nc(-c4cccs4)sc3n2)c1	-3.1%	-25.4%
SMILES	Cruzain Triton	Cruzain noTriton
CCc1ccc(-c2cc(C)no2)cc1S(=O)(=O)N1CCN(c2cccc(Cl)c2)CC1	-3.0%	25.1µM*
CC(C)c1ccc(Nc2sc(C(=O)c3ccccc3)c(N)c2S(=O)(=O)c2ccccc2)cc1	-0.2%	3.98µM*
Cc1ccc(-n2c(=O)c3oc4ccccc4c3n(CC(=O)Nc3ccc(F)c(Cl)c3)c2=O)cc1C	-2.9%	10µM*
COc1ccc(C2=C(C)C(=O)N(Cc3ccc(C(=O)Nc4cc(C)ccc4C)cc3)S2(=O)=O)cc1	-8.1%	?
O=C(c1cc(C(=O)NCc2ccccc2)c(=O)n(Cc2ccccc2)c1)c1cc(Br)ccc1O	8.6%	3.98µM*
CC(C)n1c(=O)c2c(O)cc(=O)oc2c2ccccc21	1.5%	25.1µM*
Nc1ccc(C(=O)n2c3ccccc3c3ccccc32)cc1	-11.6%	25.1µM*
c1ccc([P+](CC[P+](c2ccccc2)(c2ccccc2)c2ccccc2)(c2ccccc2)c2ccccc2)cc1	1.9%	-0.6%
CCC(O)c1nc2ccccc2n1Cc1cc(C)ccc1C (stereo not drawn)	-1.7%	-11.1%
CC(=O)C1=C(c2ccc(Br)cc2)N(C(C)=O)n2c(nnc2C2CCCCC2)S1	0.8%	-5.0%
CCc1ccc(C(=O)NC(Cc2c[nH]c3ccccc23)C(=O)OCC(=O)c2ccc(Br)cc2)cc1 (stereo not drawn)	-5.1%	15.8µM*
CCCCNc1nc(Oc2ccc(=O)n(-c3ccccc3)n2)nc(N(C)C)n1	-4.9%	19.2%
CCCCOc1ccc(C(=O)Nc2ccc3c(c2)CCCN3C(=O)c2cccs2)cc1	1.6%	-1.8%
Oc1ccc(C=Nc2cccc3ncccc23)c(O)c1	-2.7%	-7.1%
O=c1[nH]c2ccc(NCc3ccc(-c4ccccc4F)o3)cc2[nH]1	-6.0%	?
COc1ccccc1CNc1ccc(-c2nc(C)no2)cc1[N+](=O)[O-]	-3.7%	20µM*
Cc1cccc(C)c1NC(=O)c1nc(S(C)(=O)=O)ncc1N(Cc1ccc(C(C)(C)C)cc1)Cc1ccco1	-2.1%	-20.6%
O=C(Nc1ccc(Cl)cc1)[C@@H]1[C@@H]2C(=O)N(c3ccc(Cl)cc3Cl)C(=O)[C@@H]2[C@H]2C=CC=NN21	-5.3%	15.8µM*

Screening results: PubChem BioAssay, National Center for Advancing Translational Sciences (NCATS)
